The nature of assay [1]: qHTS assay for identifying genotoxic compounds that show differential cytotoxicity against isogenic chicken DT40 cell lines with known DNA damage response pathways - wild type cell line (AID 743012). Also: nearly all actives have a fitted effect of over 60% in size. In a few lines:
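Luminescent ATP viability signal (CellTiter-Glo, 30 min RT) recorded after wild type DT40 cells were incubated with compounds for 40 h at 37 C/5% CO2.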
(In general: In qHTS, concentration-response curves come from the screen itself.)

A short description of assay [2]: qHTS assay for identifying genotoxic compounds that show differential cytotoxicity against isogenic chicken DT40 cell lines with known DNA damage response pathways - Rev3 mutant cell line (AID 743014). Also: nearly all actives have a fitted effect of over 55% in size.
A short description of assay [3]: qHTS assay for identifying genotoxic compounds that show differential cytotoxicity against isogenic chicken DT40 cell lines with known DNA damage response pathways - Rad54/Ku70 mutant cell line (AID 743015). Also: nearly all actives have a fitted effect of over 60% in size.
Assay [4] in a line: qHTS assay to identify small molecule antagonists of the androgen receptor (AR) signaling pathway - cell viability counter screen (AID 743033; also: nearly all actives have a fitted effect of over 45% in size).
The nature of assay [5]: qHTS assay to identify small molecule antagonists of the androgen receptor (AR) signaling pathway using the MDA cell line - cell viability counter screen (AID 743041; also: nearly all actives have a fitted effect of over 45% in size). In a few lines: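 In this qHTS counter assay, fluorescence intensity after CellTiter-Fluor addition indicated viability of MDA-kb2 AR-luc cells given compounds and R1881 for 16 h at 37C.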
A short description of assay [6]: qHTS assay to identify small molecule antagonists of the thyroid receptor (TR) signaling pathway - cell viability counter screen (AID 743064). Also: nearly all actives have a fitted effect of over 50% in size. In a few lines: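 Same-well viability check: GH3.TRE-Luc cells stimulated with 1 nM T3 alongside test compound for 23.5 h, followed by CellTiter-Fluor fluorescence.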
The nature of assay [7]: qHTS assay to identify small molecule antagonists of the thyroid receptor (TR) signaling pathway (AID 743065). Also: series mostly up to about 70 µM; nearly all actives have a fitted effect of over 55% in size. In a few lines: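 GH3.TRE-Luc rat pituitary cells carrying two TR response elements driving luciferase were plated for 4 h, given compound plus 1 nM T3 (final), and incubated 23.5 h at 37 C. ONE-Glo luminescence measured reporter inhibition; CellTiter-Fluor fluorescence tracked cytotoxicity.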

For assay [8], the system named is thyroid hormone receptor (rat, GH3 cells). In words: qHTS assay to identify small molecule agonists of the thyroid receptor (TR) signaling pathway (AID 743066; calls by dose curve).
Assay [9] deals with Estrogen receptor (Homo sapiens) (UniProt P03372). Kind of assay: qHTS assay to identify small molecule antagonists of the estrogen receptor alpha (ER-alpha) signaling pathway (AID 743069; active = well fitted curve in the direction sought with a large enough effect in the signal ratio in the repeat runs, not every such curve was filed as active; the % refers to the signal ratio). The essentials: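 A 17beta-estradiol challenge was applied right after compound transfer to ER-alpha-UAS-bla HEK293 cells previously kept in charcoal-stripped serum. Plates stood 18 hr at 37C and 5% CO2; fluorescence was read following 2 hr FRET substrate loading at room temperature.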
Sequence of Estrogen receptor (Homo sapiens) (P03372 whole entry, looked up): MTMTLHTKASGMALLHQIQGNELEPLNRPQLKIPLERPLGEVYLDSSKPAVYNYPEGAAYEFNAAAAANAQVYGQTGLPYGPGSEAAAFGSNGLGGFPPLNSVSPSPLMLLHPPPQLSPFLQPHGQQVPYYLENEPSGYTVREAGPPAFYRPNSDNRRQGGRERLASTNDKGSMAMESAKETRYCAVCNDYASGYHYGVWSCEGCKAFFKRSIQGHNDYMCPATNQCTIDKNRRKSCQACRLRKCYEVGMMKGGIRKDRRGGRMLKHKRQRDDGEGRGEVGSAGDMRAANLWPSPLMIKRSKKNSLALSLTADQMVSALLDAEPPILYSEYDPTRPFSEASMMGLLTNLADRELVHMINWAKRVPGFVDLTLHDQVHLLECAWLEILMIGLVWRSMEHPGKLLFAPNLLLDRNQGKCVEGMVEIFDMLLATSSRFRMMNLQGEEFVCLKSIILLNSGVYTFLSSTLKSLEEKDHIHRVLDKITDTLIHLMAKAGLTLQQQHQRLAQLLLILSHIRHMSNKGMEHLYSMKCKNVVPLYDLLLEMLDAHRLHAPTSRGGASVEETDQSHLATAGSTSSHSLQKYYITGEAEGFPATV

Assay [10] can be described thus: qHTS assay to identify small molecule antagonists of the estrogen receptor alpha (ER-alpha) signaling pathway - cell viability counter screen (AID 743074; calls by dose curve;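 also: HEK293 cells carrying ER-alpha-UAS-bla reporter stimulated with 17beta-estradiol; nearly all actives have a fitted effect of over 45% in size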).
The target in assay [11] is Estrogen receptor (Homo sapiens) (UniProt P03372). In words: qHTS assay to identify small molecule agonists of the estrogen receptor alpha (ER-alpha) signaling pathway (AID 743075; calls by dose curve;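 also: HEK293 GripTite cells with ER-alpha and UAS-driven beta-lactamase reporter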).
Assay [12] has the same target. Kind of assay: qHTS assay to identify small molecule agonists of the estrogen receptor alpha (ER-alpha) signaling pathway using the BG1 cell line (AID 743079). Also: nearly all actives have a fitted effect of over 20% in size. Also: potency is read from the fitted curve at half-maximal effect.
Assay [13] is described as follows: qHTS assay to identify small molecule antagonists of the estrogen receptor alpha (ER-alpha) signaling pathway using the BG1 cell line (AID 743080; calls by dose curve;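 also: BG1 cells stimulated with 17beta-estradiol alongside compound; series mostly up to about 70 µM; nearly all actives have a fitted effect of over 25% in size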). The essentials: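 Seeding, 24 h rest, compound transfer from DMSO, 17beta-estradiol addition, 21.5 h incubation, CellTiter-Fluor (30 min, 37 C), then ONE-Glo (30 min, room temperature): this sequence was run on BG1-Luc-4E2 reporter cells.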

Assay [14] is described as follows: qHTS assay to identify small molecule antagonists of the estrogen receptor alpha (ER-alpha) signaling pathway using the BG1 cell line - cell viability counter screen (AID 743081).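 Also: compound given together with 17beta-estradiol as the ER stimulus; series mostly up to about 70 µM; nearly all actives have a fitted effect of over 45% in size.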
In another assay the target is Aromatase (Homo sapiens) (UniProt P11511). In words: qHTS assay to identify aromatase inhibitors (AID 743083). Also: series mostly up to about 70 µM; nearly all actives have a fitted effect of over 55% in size.
Sequence of Aromatase (Homo sapiens) (P11511 whole entry, looked up): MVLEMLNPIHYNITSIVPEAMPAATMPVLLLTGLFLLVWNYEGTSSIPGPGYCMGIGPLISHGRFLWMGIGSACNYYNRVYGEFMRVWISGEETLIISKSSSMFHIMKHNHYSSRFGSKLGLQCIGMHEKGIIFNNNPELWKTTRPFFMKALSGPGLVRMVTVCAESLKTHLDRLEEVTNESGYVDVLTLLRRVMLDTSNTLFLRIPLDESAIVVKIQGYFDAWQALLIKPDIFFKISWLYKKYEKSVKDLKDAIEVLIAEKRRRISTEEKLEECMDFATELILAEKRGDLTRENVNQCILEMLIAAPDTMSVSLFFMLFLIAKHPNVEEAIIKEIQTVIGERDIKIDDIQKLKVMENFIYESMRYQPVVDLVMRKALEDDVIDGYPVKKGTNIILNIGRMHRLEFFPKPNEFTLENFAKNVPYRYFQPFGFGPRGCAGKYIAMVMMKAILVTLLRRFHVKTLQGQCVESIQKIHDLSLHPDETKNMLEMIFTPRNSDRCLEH
Assay [15] is described as follows: qHTS assay to identify aromatase inhibitors - cell viability counter screen (AID 743084).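 Also: cells stimulated with testosterone during compound exposure; nearly all actives have a fitted effect of over 55% in size.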
A short description of assay [16]: qHTS assay to identify small molecule antagonists of the glucocorticoid receptor (GR) signaling pathway - cell viability counter screen (AID 720693). Also: nearly all actives have a fitted effect of over 55% in size.

Inconclusive results are not listed. Values without a mark were called inactive. Active and inactive are the calls of the source. Unless noted, calls follow the shape of the dose curve; as a rule, active = well fitted curve in the direction sought with a large enough effect in the repeat runs; inconclusive = weak or mixed curves; inactive = no such curve, though single readings can be large; an effect the other way counts as inactive or inconclusive.
% is scaled to controls: 0 for no effect and ±100 for the full control effect.

In the case of `CC1CC(=O)CC(C)(C)C1` (stereo not given), the Potency result in assay [1], in assay [2], in assay [3], in [5], in [6] and in assay [7] was “inactive” throughout. For the same molecule, the Potency result in assay [11], in assay [12], in assay [14] and in assay [15] was “inactive” each time. The molecule was called inactive (in assay [4]; in [8]; in assay [9]; in assay [10]; in assay [13]; in the assay with Aromatase (Homo sapiens)).
For the molecule `CCCCCCCCCCCCCCCCCC#N`, the Potency result in assay [1], in [2], in [3], in [5], in assay [6] and in assay [7] was “inactive” throughout. For the same molecule, the Potency entry in assay [11], in assay [12] and in [15] was “inactive” each time. Besides, the outcome (in [4]; in assay [8]; in assay [9]; in assay [10]; in [13]; with Aromatase (Homo sapiens)) was inactive.
Regarding `C=CCSSCCC`, the molecule was called inactive (in assay [16]; in assay [4]; in [8]; in assay [10]; in assay [13]; in the assay with Aromatase (Homo sapiens)). Besides, the Potency entry in assay [2], in [3], in assay [5], in assay [6], in [7] and in assay [11] was “inactive” each time. Besides, the Potency result in assay [12], in assay [14] and in assay [15] was “inactive” each time.
For the molecule `C=C(C)C1CC=C(C)C(=O)C1` (stereo not given), the Potency entry in assay [1], in assay [2], in assay [3], in [5], in [7] and in assay [14] was “inactive” each time. In addition, in [15], the Potency result was “inactive”. Moreover, the molecule was classed as inactive (in assay [4]; in [8]; in [10]; with Aromatase (Homo sapiens)).
For the molecule `Cc1ccc(C)c([N+](=O)[O-])c1`, the Potency entry in assay [1], in assay [2], in assay [3], in assay [5], in [6] and in assay [7] was “inactive” in each case. Besides, the Potency result in assay [14] and in [15] was “inactive” in each case. For the same molecule, the result (in assay [8]; in assay [10]; in the assay with Aromatase (Homo sapiens)) was inactive.
In the case of `OC1OCCOC1O` (stereo not given), the Potency entry in assay [1], in [2], in [3], in [5], in assay [6] and in assay [7] was “inactive” in each case. The Potency result in assay [11], in assay [12], in [14] and in [15] was “inactive” throughout. For the same molecule, the outcome (in assay [8]; in [9]; in assay [10]; in assay [13]; with Aromatase (Homo sapiens)) was inactive.
Consider `O=C1c2ccccc2C(=O)c2cc(Cl)ccc21`, for which the activity change, negative = cytotoxicity in [1] is 8.37% [at 8.52 µM]; in assay [3], 2.51% [at 8.55 µM]; in assay [4], 5.05% [at 7.04 µM]; in [14], 5.98% [at 8.47 µM]; in assay [15] it was 7.6% [at 8.47 µM]. The activity, negative = cytotoxicity was 3.55% [at 8.53 µM] in assay [2] and -11.1% [at 6.72 µM] in [10]. Further, in assay [5], the viability change, negative = cytotoxic was -1.61% [at 8.47 µM]. Moreover, the activation in [8] is 1.1% [at 8.08 µM]; in assay [11] it was -3.38% [at 6.71 µM]. Besides, the activity change, negative = inhibition in [13] is 1.09% [at 8.47 µM]. Moreover, in the assay with Aromatase (Homo sapiens), the activity, negative = inhibition is 23.3% [at 8.47 µM].
For the molecule `CCC(C)C(C)=O` (stereo not given), the Potency result in [1], in [2], in assay [3], in [5], in assay [6] and in assay [7] was “inactive” each time. The Potency entry in assay [11], in assay [14] and in [15] was “inactive” throughout. Further, the molecule was called inactive (in assay [8]; in [10]; in assay [13]; with Aromatase (Homo sapiens)). The Potency in [12] was 67 µM (active).
As to `N#Cc1cscn1`, the Potency entry in [1], in assay [2], in assay [3], in assay [5], in assay [6] and in assay [7] was “inactive” each time. The Potency entry in assay [14] and in assay [15] was “inactive” each time. The call (in assay [4]; in [8]; in the assay with Aromatase (Homo sapiens)) was inactive.
For `Fc1ccccc1`, the Potency entry in [1], in [2], in [3], in assay [5], in assay [6] and in assay [7] was “inactive” throughout. Also, the Potency result in [11], in assay [12], in assay [14] and in [15] was “inactive” each time. Moreover, the call (in assay [4]; in [8]; in assay [10]; in [13]; with Aromatase (Homo sapiens)) was inactive.

For the origin of these results see PubChem BioAssay (Tox21).
